Reference: publication PMC7862700, “An all-to-all approach to the identification of sequence-specific readers for epigenetic DNA modifications on cytosine”

Key:
Test in all cases: DAPPL (digital affinity profiling via proximity ligation, sequencing); 10 mM Tris-HCl pH 7.5, 50 mM NaCl, 1 mM DTT, 4% glycerol, room temperature, 30 min; GST-TFs on glutathione beads, 16-mer random dsDNA library, 0.1% formaldehyde crosslink after washing; high values mean tight binding
Conditions in all cases: protein: recombinant; tags: N-terminal GST; dsDNA, one strand shown
SPIC = biological target: T1, SPIC (Homo sapiens, UniProt Q8N5J4 1-248)
T1 sequence: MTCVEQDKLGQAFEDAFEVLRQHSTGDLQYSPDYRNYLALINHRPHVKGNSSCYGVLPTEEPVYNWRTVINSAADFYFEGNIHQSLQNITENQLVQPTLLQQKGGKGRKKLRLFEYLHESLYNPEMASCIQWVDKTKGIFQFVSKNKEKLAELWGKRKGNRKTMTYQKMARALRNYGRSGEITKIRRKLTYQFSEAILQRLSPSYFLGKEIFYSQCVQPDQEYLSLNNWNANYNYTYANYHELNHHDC
Summary of the method: (§1)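 Human transcription factors were made in yeast as GST fusions, captured on glutathione beads and barcoded with DNA. With a tag-only sample included, the pool was incubated with 200 nmole of a random double-stranded 16-mer DNA library in Tris/NaCl/DTT/glycerol buffer at room temperature for 30 min, then crosslinked with 0.1% formaldehyde after washing, ligated by proximity, amplified and sequenced. For binding signal, each hexamer's read frequency for a factor is divided by its frequency for the tag-only sample.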

ETV7 = biological target: T2, ETV7 (Homo sapiens, UniProt Q9Y603 1-341)
T2 sequence: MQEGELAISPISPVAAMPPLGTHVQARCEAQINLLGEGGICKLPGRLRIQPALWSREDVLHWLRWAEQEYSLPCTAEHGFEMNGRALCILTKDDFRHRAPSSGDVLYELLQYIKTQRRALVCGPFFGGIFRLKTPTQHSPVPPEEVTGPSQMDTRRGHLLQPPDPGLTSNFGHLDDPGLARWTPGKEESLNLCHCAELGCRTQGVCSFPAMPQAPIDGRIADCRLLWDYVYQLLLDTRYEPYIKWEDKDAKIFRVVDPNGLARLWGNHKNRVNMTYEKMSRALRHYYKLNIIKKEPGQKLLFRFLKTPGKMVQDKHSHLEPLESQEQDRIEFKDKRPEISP
Summary of the method: as §1

ETV2 = biological target: T3, ETV2 (Homo sapiens, UniProt O00321 1-342)
T3 sequence: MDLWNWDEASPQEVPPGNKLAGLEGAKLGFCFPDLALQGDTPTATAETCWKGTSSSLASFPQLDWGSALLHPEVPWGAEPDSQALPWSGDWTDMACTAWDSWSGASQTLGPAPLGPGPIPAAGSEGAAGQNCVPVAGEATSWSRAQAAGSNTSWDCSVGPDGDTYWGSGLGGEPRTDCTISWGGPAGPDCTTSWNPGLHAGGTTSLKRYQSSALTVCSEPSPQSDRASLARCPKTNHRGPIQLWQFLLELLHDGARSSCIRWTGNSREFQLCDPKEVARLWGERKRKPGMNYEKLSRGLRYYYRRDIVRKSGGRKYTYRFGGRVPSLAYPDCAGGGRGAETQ
Summary of the method: as §1

ERF = biological target: T4, ERF (Homo sapiens, UniProt P50548 1-548)
T4 sequence: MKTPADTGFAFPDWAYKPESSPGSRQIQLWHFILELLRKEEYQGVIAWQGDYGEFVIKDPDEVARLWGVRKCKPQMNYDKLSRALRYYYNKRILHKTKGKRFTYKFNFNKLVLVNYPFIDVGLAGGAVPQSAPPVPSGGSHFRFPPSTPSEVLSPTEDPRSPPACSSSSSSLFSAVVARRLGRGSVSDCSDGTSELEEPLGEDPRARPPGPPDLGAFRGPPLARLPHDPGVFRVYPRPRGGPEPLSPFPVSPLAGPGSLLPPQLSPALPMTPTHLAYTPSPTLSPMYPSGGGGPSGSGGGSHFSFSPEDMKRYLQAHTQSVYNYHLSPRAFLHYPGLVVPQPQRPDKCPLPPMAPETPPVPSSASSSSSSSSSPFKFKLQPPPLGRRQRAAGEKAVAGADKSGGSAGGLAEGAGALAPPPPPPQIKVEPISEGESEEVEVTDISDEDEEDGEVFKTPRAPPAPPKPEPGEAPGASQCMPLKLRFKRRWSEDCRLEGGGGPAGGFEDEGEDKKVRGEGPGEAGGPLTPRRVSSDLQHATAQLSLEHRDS
Summary of the method: as §1

EHF = biological target: T5, EHF (Homo sapiens, UniProt Q9NZC4 1-300)
T5 sequence: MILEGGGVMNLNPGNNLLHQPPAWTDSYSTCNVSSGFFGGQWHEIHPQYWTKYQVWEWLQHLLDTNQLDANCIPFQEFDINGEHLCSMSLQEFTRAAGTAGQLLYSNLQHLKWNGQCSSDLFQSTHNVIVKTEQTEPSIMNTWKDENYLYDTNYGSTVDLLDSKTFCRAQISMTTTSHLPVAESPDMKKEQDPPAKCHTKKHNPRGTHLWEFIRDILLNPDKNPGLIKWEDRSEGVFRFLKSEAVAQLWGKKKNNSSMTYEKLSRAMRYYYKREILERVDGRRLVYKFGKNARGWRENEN
Summary of the method: as §1

SPIB = SPIB (Homo sapiens, UniProt Q01892 1-262)
Summary of the method: as §1

ELK3 = biological target: T6, ELK3 (Homo sapiens, UniProt P41970 1-407)
T6 sequence: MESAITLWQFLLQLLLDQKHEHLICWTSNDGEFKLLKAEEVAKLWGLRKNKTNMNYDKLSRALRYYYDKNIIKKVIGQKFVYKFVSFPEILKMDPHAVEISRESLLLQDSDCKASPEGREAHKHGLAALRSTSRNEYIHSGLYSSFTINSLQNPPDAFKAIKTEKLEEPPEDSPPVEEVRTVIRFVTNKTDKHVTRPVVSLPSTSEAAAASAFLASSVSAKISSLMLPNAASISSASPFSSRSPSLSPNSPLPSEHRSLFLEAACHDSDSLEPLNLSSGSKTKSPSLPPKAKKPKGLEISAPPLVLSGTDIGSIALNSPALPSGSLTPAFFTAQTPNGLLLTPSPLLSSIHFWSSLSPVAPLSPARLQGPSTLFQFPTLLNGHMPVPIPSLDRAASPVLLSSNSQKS
Summary of the method: as §1

ELK4 = biological target: T7, ELK4 (Homo sapiens, UniProt P28324-2 1-405)
T7 sequence: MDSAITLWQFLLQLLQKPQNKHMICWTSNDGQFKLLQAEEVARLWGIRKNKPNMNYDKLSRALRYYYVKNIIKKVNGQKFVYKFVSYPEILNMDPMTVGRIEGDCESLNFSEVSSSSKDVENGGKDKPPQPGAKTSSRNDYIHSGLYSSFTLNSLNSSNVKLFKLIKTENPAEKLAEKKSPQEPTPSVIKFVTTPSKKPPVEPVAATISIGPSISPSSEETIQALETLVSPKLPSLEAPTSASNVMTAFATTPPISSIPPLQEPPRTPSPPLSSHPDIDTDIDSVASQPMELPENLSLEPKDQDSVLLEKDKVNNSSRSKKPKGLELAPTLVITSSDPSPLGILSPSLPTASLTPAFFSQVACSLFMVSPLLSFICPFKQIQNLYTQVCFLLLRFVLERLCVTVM
Summary of the method: as §1

ELF3 = biological target: T8, ELF3 (Homo sapiens, UniProt P78545 1-371)
T8 sequence: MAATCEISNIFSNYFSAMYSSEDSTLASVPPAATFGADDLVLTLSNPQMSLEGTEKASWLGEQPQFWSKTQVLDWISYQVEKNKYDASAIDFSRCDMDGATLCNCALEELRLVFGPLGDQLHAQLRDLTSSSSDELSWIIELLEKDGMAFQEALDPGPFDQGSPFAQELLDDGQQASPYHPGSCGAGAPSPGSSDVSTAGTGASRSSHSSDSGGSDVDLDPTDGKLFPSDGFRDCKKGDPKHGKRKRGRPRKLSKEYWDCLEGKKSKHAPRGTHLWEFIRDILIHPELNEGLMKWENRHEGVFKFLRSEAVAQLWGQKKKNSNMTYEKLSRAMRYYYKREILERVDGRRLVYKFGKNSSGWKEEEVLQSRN
Summary of the method: as §1

GABPA = biological target: T9, GABPA (Homo sapiens, UniProt Q06546 1-454)
T9 sequence: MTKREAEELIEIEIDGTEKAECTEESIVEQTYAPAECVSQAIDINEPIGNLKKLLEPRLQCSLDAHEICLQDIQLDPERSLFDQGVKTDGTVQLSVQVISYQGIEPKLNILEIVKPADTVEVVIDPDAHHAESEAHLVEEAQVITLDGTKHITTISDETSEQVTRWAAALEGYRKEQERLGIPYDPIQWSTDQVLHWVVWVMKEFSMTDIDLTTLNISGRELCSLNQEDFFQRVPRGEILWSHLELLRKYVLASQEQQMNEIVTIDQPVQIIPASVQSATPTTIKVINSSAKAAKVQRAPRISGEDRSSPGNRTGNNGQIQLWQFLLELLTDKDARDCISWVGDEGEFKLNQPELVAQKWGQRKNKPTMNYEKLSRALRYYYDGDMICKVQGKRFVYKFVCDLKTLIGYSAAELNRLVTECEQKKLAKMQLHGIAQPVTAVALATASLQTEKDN
Summary of the method: as §1

Sequence of SPIB (Q01892 whole entry): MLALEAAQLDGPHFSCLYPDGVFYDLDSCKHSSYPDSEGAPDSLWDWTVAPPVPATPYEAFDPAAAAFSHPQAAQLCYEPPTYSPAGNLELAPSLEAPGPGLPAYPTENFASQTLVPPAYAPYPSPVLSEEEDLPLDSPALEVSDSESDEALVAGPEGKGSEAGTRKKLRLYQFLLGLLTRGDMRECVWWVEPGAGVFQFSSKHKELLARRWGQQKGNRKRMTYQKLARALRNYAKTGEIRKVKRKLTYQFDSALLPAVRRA

GTAGTA
binding signal (SPIC): 1 fold enrichment (6-mer frequency, TF over GST control)
binding signal (ETV7): 1.01 fold enrichment (6-mer frequency, TF over GST control)

AGATGG
binding signal (SPIC): 1.1 fold enrichment (6-mer frequency, TF over GST control)
binding signal (ETV2): 1.02 fold enrichment (6-mer frequency, TF over GST control)

GTTCGT
binding signal (SPIC): 1.12 fold enrichment (6-mer frequency, TF over GST control)
binding signal (ETV2): 1.05 fold enrichment (6-mer frequency, TF over GST control)
binding signal (ERF): 1.12 fold enrichment (6-mer frequency, TF over GST control)

CGCGCA
binding signal (EHF): 1.07 fold enrichment (6-mer frequency, TF over GST control)
binding signal (SPIB): 1.04 fold enrichment (6-mer frequency, TF over GST control)
binding signal (ELK3): 1.01 fold enrichment (6-mer frequency, TF over GST control)
binding signal (SPIC): 1.01 fold enrichment (6-mer frequency, TF over GST control)
binding signal (ELK4): 1.13 fold enrichment (6-mer frequency, TF over GST control)
binding signal (ETV2): 1.02 fold enrichment (6-mer frequency, TF over GST control)

AGGTGT
binding signal (SPIC): 1.02 fold enrichment (6-mer frequency, TF over GST control)
binding signal (ELF3): 1.05 fold enrichment (6-mer frequency, TF over GST control)

TGGCGC
binding signal (GABPA): 1.02 fold enrichment (6-mer frequency, TF over GST control)
binding signal (SPIC): 1.1 fold enrichment (6-mer frequency, TF over GST control)
binding signal (ELK4): 1.06 fold enrichment (6-mer frequency, TF over GST control)
